In all, about 63,000 compounds went through this assay and about 1,100 (1.7%) were called active. For the sample, actives were picked, then their nearest neighbours and some compounds at random. Entries with a potency or affinity are not part of this list. A number with no mark means an inactive call.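 The calls were made as follows: active = compounds whose percent cytotoxicity in the single-dose primary screen, scaled between solvent and toxic-drug controls, exceeds 50; inactive = the rest.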
Test: cytotoxicity in KRAS-transformed pancreatic duct cells, primary screen, cell-based, fluorescence, HTS (AID 431);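 also: 0% = DMSO solvent wells and 100% = doxorubicin-treated wells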
Details: HPDE-C7K KRASV12 cells, Alamar Blue viability, 48 h; at 10 µM; hits give high values

Structure (SMILES) | cytotoxicity
CCn1cc(C(=O)NCC2CCCO2)c(=O)c2cc(S(=O)(=O)N(C)C3CCCCC3)ccc21 (stereo unspecified) | 13.1%
CC(C)OCCCNC(=O)CN1CCN(Cc2ccccc2Cl)C1=O | -6.4%
O=C(CSc1nc2ccccc2c(=O)n1C1CC1)NCc1ccccc1 | 3.5%
O=C(c1ccco1)N1CCN(c2nc(C(F)(F)F)nc3c2nnn3Cc2ccccc2)CC1 | -16.9%
O=S1(=O)C=C(Sc2nnc(-c3ccccc3)o2)c2ccccc21 | 26.2%
O=C(O)c1cc(-c2ccccc2)nc2ccccc12 | 2%
OCc1nnn(-c2cccc(C(F)(F)F)c2)c1CO | -2.5%
O=C(Cc1ccc(Cl)cc1)Nc1ccc(N2CCN(C(=O)c3ccco3)CC2)c(Cl)c1 | 21.6%
CCCC(=O)N1CCN(S(=O)(=O)c2cc(Cl)ccc2OC)CC1 | -3.6%
O=C(COn1nnc2ccc(C(F)(F)F)cc21)Nc1nnc(-c2ccccc2)o1 | 59.2% (active)
CCOc1ccccc1OCC(=O)Nc1ccc(S(=O)(=O)N(C)C)cc1 | 3.1%
CC(=O)c1ccc(C(=O)Nc2ccc(N3CCOCC3)cc2)cc1 | -18.3%
Cn1c(=O)[nH]c(=O)c2c1nc(N1CCOCC1)n2CC(O)COc1ccccc1 (stereo unspecified) | -14.2%
COc1ccc2c(c1)N1CCN=C1N2C | -12%
CC(C)NC(=O)c1ccccc1-c1nc(-c2ccccc2Cl)no1 | 6%
O=C(c1cccnc1)N1CCC(c2nc3ccccc3[nH]2)CC1 | -11.8%
COc1ccc(-c2cc(C(=O)O)c3ccccc3n2)c(OC)c1 | -13.5%
O=C(NCc1ccco1)c1cccnc1-c1nc2ccccc2s1 | 0%
COCCn1c(C)cc(C(=O)CSc2nnc(-c3cccnc3)n2-c2ccccc2F)c1C | -8%
CNS(=O)(=O)c1ccc(Oc2ccc(S(=O)(=O)NC)cc2)cc1 | 9.9%
O=C1CC(c2cccc(Cl)c2)Cc2nc(N3CCN(c4ccccc4)CC3)ncc21 (stereo unspecified) | 61.6% (active)
CCCC(N)CCCCCC(=O)O (stereo unspecified) | 4.3%

Structure (SMILES) | cytotoxicity
Cc1oc2cc(O)ccc2c(=O)c1Oc1ccccc1 | -6.1%
COc1ccc(NS(=O)(=O)c2ccc(O)c(C(=O)OCC(=O)N3CC(C)OC(C)C3)c2)cc1 (stereo unspecified) | 11.2%
CC1CCCN(C(=O)c2ccc3nc[nH]c3c2)C1 (stereo unspecified) | -23.2%
CC1Oc2ccccc2N(Cc2ccccc2F)C1=O (stereo unspecified) | 3.3%
COCc1[nH]nc2c1C1(C(=O)Nc3ccc(F)cc31)C(C#N)=C(N)O2 (stereo unspecified) | -38.8%
O=C(CCCN1CCOCC1)c1ccc2c(c1)OCCO2 | -11.1%
COc1ccc(-c2noc(COc3ccccc3OC)n2)cc1OC | -10.5%
O=C(Nc1ccc(N2CCN(C(=O)c3ccccc3)CC2)c(Cl)c1)c1ccco1 | -11%
COc1cc(C2C(C(=O)c3cccs3)=C(O)C(=O)N2c2cc(C)on2)ccc1O (stereo unspecified) | 14.5%
CCOC(=O)C1=C(C)NC(=O)NC1c1cn(-c2ccccc2)nc1-c1cccs1 (stereo unspecified) | 23.8%
O=C(NCc1ccco1)C(c1cccnc1)N(C(=O)Cn1nnc2ccccc21)c1ccc(F)cc1 (stereo unspecified) | 9.8%
CC1(C)Nc2ccc(O)cc2-c2c1ssc2=S | 87.7% (active)
Clc1ccc2oc(-c3ccccc3)nc2c1 | 3.5%
CC(=O)Nc1cccc(NC(=O)CSc2ncc(-c3ccc(Cl)cc3)n2Cc2ccco2)c1 | 83.5% (active)
COc1ccc(Cl)c(Cn2c(NCCCN(C)C)nc3c2c(=O)n(C)c(=O)n3C)c1 | -1.8%
O=C(NC1CCN(C(=O)N2c3ccccc3Sc3ccccc32)CC1)c1ccco1 | -3.7%
CCC(NC(=O)Nc1nccs1)(C(F)(F)F)C(F)(F)F | -11.8%
CCCCOc1ccccc1C1CC(=O)NC2=C1C(=O)CCC2 (stereo unspecified) | 60.3% (active)
Cc1cccc(S(=O)(=O)c2c(N)n(/N=C/c3cccnc3)c3nc4ccccc4nc23)c1 | 23.4%
CCOc1ccc(-c2nn3c(-c4ccc(F)cc4)nnc3s2)cc1 | 9.9%
c1csc(-c2cnc3ccccc3n2)c1 | 3.7%
COc1ccc(C(=O)/C=C/Nc2c(C)n(C)n(-c3ccccc3)c2=O)cc1OC | 20.1%

Structure (SMILES) | cytotoxicity
CCOc1ccc2[nH]c3c(N4CCN(c5ccccn5)CC4)ncnc3c2c1 | 77.1% (active)
Cc1ccc(SC/C(O)=C(\C#N)c2nc3ccccc3s2)cc1 | 79.7% (active)
COc1cccc(Nc2nc(-c3sc(N)nc3C)cs2)c1 | 60.7% (active)
Cn1c2c(c(=O)n(C)c1=O)CN(Cc1ccc3c(c1)OCO3)CN2 | 4.8%
Cc1ccc(NC(=O)CC2Nc3ccccc3NC2=O)cc1Cl (stereo unspecified) | 51.6% (active)
Cc1ccc(-c2csc3nc(C)n(-n4c(C)ccc4C)c(=O)c23)o1 | 10.3%
CC1(C)CC(n2c(NCCO)nc3c(c2=O)C2(CCCC2)Cc2ccccc2-3)CCO1 (stereo unspecified) | 64.4% (active)
Cc1ccc(CCN2CC(C(=O)NCCCN3CCOCC3)CC2=O)cc1 (stereo unspecified) | 2%
CC(Oc1ccc(Cl)cc1)C(=O)Nc1nccs1 (stereo unspecified) | -6%
Cc1cccc2cc(C(c3nnnn3CC3CCCO3)N3CCCC4(CCCCC4)C3)c(=O)[nH]c12 (stereo unspecified) | -12.9%
CC(C)C(NS(=O)(=O)c1ccc2c(c1)oc(=O)n2C)C(=O)N1CCN(Cc2ccccc2)CC1 (stereo unspecified) | 7.1%
Cc1cccc(N2CCN(c3cc(C)nc4nnnn34)CC2C)c1 (stereo unspecified) | -38.8%
CC1CCN(S(=O)(=O)c2ccc(NC(=O)c3cccs3)cc2)CC1 | 15.7%
COc1ccc(S(=O)(=O)n2nc(OC(=O)c3ccc(C)cc3)cc2N)cc1 | -7.7%
Cc1ccc(C)c(Oc2nnnn2-c2ccccc2)c1 | -2.3%
CCOC(=O)C1CCN(C(=O)C2CC(=O)N(c3ccc(C)cc3)C2)CC1 (stereo unspecified) | -13.4%
COc1cc(C(=O)OC(C)CN2CCN(C)CC2)cc(OC)c1OC (stereo unspecified) | -37.3%
Cc1cc(C)n2cc(CSc3nnnn3-c3ccccc3C)nc2n1 | -17.4%
COc1ccc(Br)cc1-c1nc(C)c(C(C)=O)n1O | 9.6%
C=CCN(CC=C)S(=O)(=O)c1ccc2nc(NC(=O)C(C)C)sc2c1 | 69.9% (active)
CC(=O)C1=C(C)NC(SCC(=O)c2cc(Cl)ccc2Cl)=C(C#N)C1c1ccco1 (stereo unspecified) | 60.7% (active)
CCOC(=O)Cc1csc(NC(=O)CSc2ncnc3c2cnn3-c2ccccc2Cl)n1 | 50% (active)

Structure (SMILES) | cytotoxicity
CCCn1c(SCCN2C(=O)c3ccccc3C2=O)n[nH]c1=O | 2.1%
O=C(C1CCN(S(=O)(=O)Cc2ccccc2)CC1)N1CCN(c2ncccn2)CC1 | 11.4%
COc1ccc(C2C(C(C)=O)=C(O)C(=O)N2C)c(OC)c1 (stereo unspecified) | 18.5%
COc1cccc(NC(=O)N2CCC(C(=O)Nc3ccc(C)cc3C)CC2)c1 | -5.2%
CCOc1ccc(OCc2ccc(C(=O)O)o2)cc1 | -2.9%
N#C/C(=C\c1ccco1)Sc1nc2ccccc2s1 | 43.6%
COc1cc(C(=S)N2CCCCC2)ccc1OCC(=O)N1CCCC1 | -1.9%
CN(C)c1cccc(C(=O)Nc2cccc(F)c2)c1 | 2.1%
CCOC(=O)C1CCCN(C(=O)c2ccc(CS(=O)(=O)Cc3ccccc3C)o2)C1 (stereo unspecified) | 16.4%
CN(C)S(=O)(=O)c1ccc2c(c1)c(=O)c(C(=O)N1CCN(c3ccccn3)CC1)cn2C | 5%
CN(C)c1ccc(C2CC(=O)NC3=C2C(=O)CC(C)(C)C3)cc1 (stereo unspecified) | -6.4%
COc1cc2nc(N3CCN(C(=O)c4ccco4)CC3)nc(N)c2cc1OC | 90.2% (active)
CCOc1ccccc1C1CC(=O)Nc2cc3c(cc21)OCCO3 (stereo unspecified) | 48.6%
N#C/C(=C(/O)CN1CCOCC1)c1nc2ccccc2s1 | 3%
CCOC(=O)C(C)Oc1cccc2c(=O)n(CC(=O)NCc3ccco3)ccc12 (stereo unspecified) | 61.1% (active)
Cc1cc(C)n(CC(O)COCc2ccco2)n1 (stereo unspecified) | -7.5%
COc1ccc(C(=O)c2coc3ccc(O)c(CN4CCCCC4)c23)cc1 | 16.8%
COc1ccc(-c2nc3c(c(SCC(=O)N4CCOCC4)n2)COC(C)(C)C3)cc1 | 52.7% (active)
c1ccc(-c2oc3ncnc(NCCCn4ccnc4)c3c2-c2ccccc2)cc1 | 17.3%
CCc1[nH]nc2c1C(C(C)C)C(C#N)=C(N)O2 (stereo unspecified) | -20.8%
CCOc1ccc(-c2n[nH]c(C)c2Oc2ccccc2OC)c(O)c1 | 2.5%
CCC(c1nnnn1C1CCCCC1)N1CCN(C2CCCC2)CC1 (stereo unspecified) | 3.5%

Structure (SMILES) | cytotoxicity
Cc1nc(N)sc1-c1csc(Nc2ccccc2)n1 | 49%
CC(Oc1ccc(Cl)cc1Cl)c1nc(-c2ccc(NC(=O)c3cccnc3)cc2)no1 (stereo unspecified) | 59.3% (active)
C=C(C)COc1ccc(-c2nc(N)ncc2Oc2ccc(OC)cc2)c(O)c1 | -0.9%
O=C(COc1ccccc1)N(Cc1ccco1)c1ccc(O)cc1 | -5.3%
Cc1ccc(-c2noc(CN(C(=O)CCN3C(=O)c4ccccc4C3=O)C(C)C)n2)cc1 | -8.2%
Cc1cc(NC(=O)C2CC(c3cccc(Br)c3)=NO2)no1 (stereo unspecified) | -11%
O=C(O)CCC(=O)N1CCN(c2cccc(Cl)c2)CC1 | -6.3%
CCOC(=O)C(C)Oc1cccc2c(=O)n(CC(=O)NCc3ccc4c(c3)OCO4)ccc12 (stereo unspecified) | 38.8%
CN(C)c1ccc(/C=[N+](\[O-])C2SC(=S)N(C)C2(C)C)cc1 (stereo unspecified) | -16.8%
CCOc1cc(C(=O)N2CCOCC2)ccc1OCc1ccccc1 | -7.3%
Cc1ccc(S(=O)(=O)N(CC(=O)NCc2ccncc2)C2CCCCC2)cc1 | 1.7%
Cc1cccc(NC(=O)c2cnc3sccn3c2=O)c1C | 0.5%
CCCSc1ccc2nc(NC(=O)OC)[nH]c2c1 | 63.4% (active)
O=C(NCCCN1CCN(c2ccccc2F)CC1)Nc1ccc(F)cc1 | -10.3%
CCN(CC(=O)N1CCOCC1)S(=O)(=O)c1ccc(C)cc1 | -7.2%
OC(COc1ccc(Cl)c2ccccc12)CN1CCN(c2ccccn2)CC1 (stereo unspecified) | 18.3%
CN(C)c1ccc(-c2nn3c(-c4ccncc4)nnc3s2)cc1 | -7.6%
CCN(CC)c1ccc(-c2nn3c(-c4cccnc4)nnc3s2)cc1 | 56.4% (active)

Reference: PubChem BioAssay AID431 (Sanford-Burnham Center for Chemical Genomics, 2006)
